# High-throughput results: PubChem BioAssay, National Center for Advancing Translational Sciences (NCATS)
# HT1080 IDH1KD tx: HT-1080 IDH1 knockdown cell toxicity (counter line) | Potency, µM (top dose mostly 46.1 µM), hits mostly cytotoxic | HT-1080 IDH1 knockdown viability, ATP luminescence, 48 h | 360,000 tested, 2% active
#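 Cytotoxicity counter-line: IDH1KD HT-1080, 48 h, CellTiter-Glo. Curves classed by r2, magnitude and activity.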
# HT1080NT lethal: kills 2HG-producing HT-1080-NT fibrosarcoma cells. HT-1080-NT fibrosarcoma viability, CellTiter-Glo ATP luminescence, 48 h. Potency, µM (series often up to 46.1 µM), hits mostly cytotoxic. 360,000 tested, 1.6% active. AID 686970;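 further: NT is the 2HG producing partner of a matched IDH1 knockdown line; nearly all actives have a fitted effect of over 55% in size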
#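 Viability of the 2HG-overproducing fibrosarcoma line after 48 hours of compound exposure at 37 degrees C was determined by luminescence with CellTiter-Glo, and concentration-effect curves were then fitted and categorized.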
# TDP1 cell CPT: DT40-hTDP1 cell growth loss with CPT; Potency, µM (highest dose often 46.2 µM), actives largely listed as inhibitors; chicken DT40 Tdp1-/-;hTDP1 cells + 20 nM CPT, ATP luminescence, 48 h; 420,000 tested, 12% active; further: nearly all actives have a fitted effect of over 55% in size
#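 Chicken DT40 Tdp1-/- cells stably complemented with human TDP1 were seeded at 400 cells/well in medium containing 20 nM camptothecin, exposed to pin-transferred compounds, and grown at 37 °C for at least 48 hr. Viability was read as ATP luminescence.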
# ELG1 repair inh: inhibitors of ELG1-dependent DNA repair in HEK293T cells; HEK293T ELG1-luciferase reporter, luminescence, 16 h; DNA damage induced by 5-fluorouridine; Potency, µM (top dose mostly 46.1 µM), hits mostly inhibitors; 330,000 tested, 2.3% active; AID 504467; further: nearly all actives have a fitted effect of over 55% in size
#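 Cells (2,000 per well) received 5-fluorouridine plus test compound or DMSO and were incubated 16 hr at 37 °C, 5% CO2. Luciferase activity was read by luminescence 30 min after ONE-Glo addition; signal suppression marked inhibition of damage-induced ELG1 function.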
# IL1B secr inh: inhibitors of inflammasome signaling (IL-1 beta secretion). THP-1 LPS/ATP IL-1B secretion, AlphaLISA, 16 h; hits give low values. AID 743279. activity change, % at 57.5 µM. 360,000 tested, 4.7% active; in the data active means activity change below about -50%; inconclusive means mostly about -30% to -49%
#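 THP-1 cells pretreated 1 hr with compounds (up to 57.5 uM final), then stimulated with LPS (250 ng/mL final) plus ATP (1.25 mM final); secreted IL-1B measured by AlphaLISA after 16 hr, decreased signal indicating inhibition.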
# TDP1 cell noCPT: qHTS for Inhibitors of human tyrosyl-DNA phosphodiesterase 1 (TDP1): qHTS in cells in absence of CPT | DT40 Tdp1-/- hTDP1 cells, no CPT, ATP luminescence, 48 h | Potency, µM (highest dose often 46.2 µM), actives largely listed as inhibitors | 420,000 tested, 15% active | AID 686978, 2013; further: nearly all actives have a fitted effect of over 55% in size
#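 Compound effects on proliferation are scored in DT40 Tdp1-/-;hTDP1 cells in the absence of CPT. ATP levels (CellTiter-Glo luminescence) are recorded after a ≥48 hr, 37 °C incubation.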
# Hits are given with their value; - = inactive; ? = inconclusive; . = no result shown; [ ] = another dose, or the depositor's remark. A selection: hits, their analogues and other compounds. The true share with any hit is near 19%. Unless noted, the call rests on the fitted dose curve; in most records, active means well fitted curve in the direction sought with a large enough effect; inconclusive means small, poorly fitted or top-dose-only effect, or another doubt; inactive means no such curve, though single readings can be large; an effect the other way counts as inactive or inconclusive.
SMILES,HT1080 IDH1KD tx,HT1080NT lethal,TDP1 cell CPT,ELG1 repair inh,IL1B secr inh,TDP1 cell noCPT
O=C(c1cnn2c(C(F)(F)F)cc(-c3ccccc3)nc12)N1CCCCC1c1cccnc1 (stereo not drawn),-,-,?,?,-,?
Cc1ccc(Cl)cc1N1CCN(CC(=O)NC2CCCc3ccccc32)CC1 (stereo not drawn),?,?,?,-,-,16.4µM
O=C(COC(=O)C1(c2ccccc2F)CCCC1)NCc1cccs1,-,-,?,?,?,23µM
NS(=O)(=O)c1cccc(NC(=O)CSc2nc3ccccc3c(=O)n2CC2CCCO2)c1 (stereo not drawn),-,-,-,-,-,-
CCCCOC(=O)c1ccc(NC(=O)c2csnn2)cc1,.,.,-,.,.,-
COc1ccc(/C=C(\C#N)C(=O)N2CCOCC2)cc1Br,-,-,-,-,-68,-
Cc1cc(C)nc(-c2cccc3c2OC(CNC(=O)C2CCOC2)C3)n1 (stereo not drawn),.,.,-,.,.,-
CCC/C(C(=O)NCCO)=C1/c2ccccc2C(=O)N1c1ccccc1,-,?,-,-,-,?
Cc1cc2nc(-c3ccc(SCC(=O)Nc4ccc5c(c4)OCCO5)nc3)[nH]c2cc1C,?,?,23µM,?,-,23µM
CCOC(=O)N1CCN(C(=O)c2cc(COc3ccc(F)cc3F)on2)CC1,-,-,?,?,-,?
CC(=O)NCCC1CCCCN1C(=O)c1cc(COc2cc(C)ccc2C)on1 (stereo not drawn),-,-,-,?,-,-
COC(=O)c1cn(C(=O)c2ccc(OC)c(OC)c2)c2ccccc12,-,-,?,-,-,?
CN(C(=O)c1ccc(NC(=O)Cc2cccc(NC(=O)C3CCCN(C(=O)C4CC4)C3)c2)cc1)C1CC1 (stereo not drawn),-,-,-,.,-,-
Cc1nc(SCC(=O)NC2CC2)c2c(C)c(C)sc2n1,-,-,?,-,-,?
O=C(O)c1ccc(/C=C(\c2nc3ccccc3[nH]2)c2nc3ccccc3s2)cc1,18µM,?,?,?,-70,-
O=C1c2cccc3c([N+](=O)[O-])ccc(c23)C(=O)N1c1ccccn1,?,26µM,3.7µM,?,-114,2.9µM
O=C(/C=C/[C@H]1O[C@@H](n2cnc3c(NC(=O)c4ccccc4)ncnc32)[C@H](O)[C@@H]1O)NCC1CCCCC1,-,-,-,.,-,-
Cc1ccc(NC(=O)CN2C(=O)C(C)(C)c3cc(S(=O)(=O)N4CCCCC4)ccc32)c(Br)c1,.,.,-,.,.,?
COC(=O)C1=CN(c2ccc(N3CCOCC3)cc2)C(N)=C(C#N)C1c1ccc(-c2ccccc2)cc1 (stereo not drawn),-,-,7.3µM,.,-,5.8µM
CCn1c(CC2C(=O)N(C)c3ccccc32)nc2ccccc2c1=O (stereo not drawn),.,.,-,.,.,-
Cc1c(C(=O)c2no[n+]([O-])c2C(=O)c2cnn(C)c2C)cnn1C,?,?,2.59µM,-,-,3.66µM
O=[N+]([O-])c1ccc(Br)c(CN2CCN(c3ncc(Cc4ccccc4)cn3)CC2)c1,-,-,?,.,-,21µM
CC1=C(C(=O)N(C(C)C)C(C)C)CC(CC(=O)NC2CCCCC2)C(=O)N1Cc1ccc(C(C)(C)C)cc1 (stereo not drawn),?,?,15µM,.,-,21µM
COc1cc(-c2cc(C)c3c(OC)ccc(OC)c3n2)cc2c1OCCN(C(=O)C(C)c1n[nH]c(=O)c3ccccc13)C2 (stereo not drawn),.,.,-,.,.,-
COc1ccc(NC(=O)C(C2CC2)n2c(=O)c(-c3cc4ccccc4[nH]3)nc3ccccc32)cc1 (stereo not drawn),15µM,?,29µM,.,?,?
SMILES,HT1080 IDH1KD tx,HT1080NT lethal,TDP1 cell CPT,ELG1 repair inh,IL1B secr inh,TDP1 cell noCPT
N#CC1(NC(=O)CN2C(=O)c3ccccc3C2=O)CCCCC1,-,-,-,-,-,-
CC1CCCCN1Cc1c(O)ccc2c(=O)c(-c3ccccc3)coc12 (stereo not drawn),-,-,8.2µM,-,-,10µM
O=C(CN1C(=O)C(=O)c2ccccc21)OCN1C(=O)c2ccccc2C1=O,-,-,-,-,-,-
CCCc1ccc(-c2cc(C(=O)N/N=C/c3ccc([N+](=O)[O-])o3)c3ccccc3n2)cc1,6.51µM,7.31µM,16.4µM,?,-,8.2µM
CCOc1cc(OCC)cc(C(=O)N2CCC[C@H]2C(=O)N2CCC[C@H]2C(=O)N[C@H](C)c2ccccc2)c1,-,-,-,.,-,-
CC(C)Oc1cccc(-c2cc(C(=O)N3CCN(S(C)(=O)=O)CC3)c3ccccc3n2)c1,-,-,?,?,-,10µM
COc1cccc(C(C)(O)c2nc(-c3cncnc3)cs2)c1 (stereo not drawn),-,-,?,.,-,?
COc1ccc(N2C(=O)CC(c3cc(OC)c(OC)c(OC)c3)CC2=O)cc1,-,-,15µM,?,-,13µM
O=C(COc1ccc([N+](=O)[O-])cc1)Nc1ccc(N2CCN(C(=O)c3ccco3)CC2)cc1,-,-,9.2µM,-,-,5.8µM
COc1cc(NC(=O)c2cc(-c3cccc(O)c3)on2)cc(OC)c1OC,?,?,?,?,-,13µM
COc1ccc(CCNC(=O)C2CCC(CNS(=O)(=O)c3ccc(C)cc3)CC2)cc1OC (stereo not drawn),.,.,-,.,.,-
Cc1cc(C(F)(F)F)n(-c2nc(C(=O)N/N=C/c3ccc(F)cc3)cs2)n1,-,-,16µM,-,-,?
O=C(N/N=C/c1c[nH]c2ccccc12)c1sc2ccccc2c1Cl,?,-,-,?,-,?
CCc1ccc(NC(=O)COC(=O)c2ccccc2OCC(=O)N(C)C)cc1,.,.,-,.,.,-
Nc1c(C(=O)NCc2ccccc2)c2nc3ccccc3nc2n1CCCN1CCOCC1,?,?,?,21µM,-,-
C[C@@H]1CN([C@@H](C)CO)S(=O)(=O)c2ccc(C#CC(C)(C)O)cc2O[C@H]1CN(C)C(=O)C1CCCCC1,-,-,-,.,-,?
C=C1/C(=C\C=C2/CCC[C@]3(C)C([C@H](C)CCCC(C)(C)O)CC[C@@H]23)C[C@@H](O)C[C@@H]1O (stereo partly drawn),.,.,?,.,.,-[4.12 µM]
CCOc1ncccc1C(=O)OCC(=O)N1CCN(S(=O)(=O)c2ccc(Cl)cc2)CC1,-,-,-,-,-,-
N#Cc1nnn2c1nc(N)c1c(Cl)cccc12,-,-,-,.,-,-
COC/C=C/C1=CC2=CC(=O)C(C)(OC(=O)c3cnc4ccccc4n3)C(=O)C2=CN1Cc1ccc(OC)cc1 (stereo not drawn),-,-,23.1µM,-,-60.1,?
Cc1cc(C)c(NC(=O)c2ccc(CNS(=O)(=O)c3cc(C(F)(F)F)ccc3Cl)cc2)c(C)c1,-,-,21µM,-,-,16µM
